Experimental data as given in PubChem BioAssay (NCI).
About 83,000 compounds went through this panel and 20% of them were active in at least one assay; those are over-represented in the sample as a whole.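 Results are percent growth after 48 hours of single-concentration exposure. 100 means growth as in untreated cells, lower positive values show inhibition; negative values down to -100 show cell death.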 A number with no mark means an inactive call. The source made the active and inactive calls. The calls were made as follows: active = growth percent below 10; inactive = the rest.

Assays:
Test in all cases: NCI-60 one-dose screen, 48 h (100 = growth as untreated, 0 = no growth, -100 = all killed)
Details in all cases: 10 µM unless noted
MOLT-4 leukemia = system: MOLT-4 leukemia
SR leukemia = system: SR leukemia
RPMI-8226 leukemia = system: RPMI-8226 leukemia
OVCAR-8 ovarian = system: OVCAR-8 ovarian
OVCAR-5 ovarian = system: OVCAR-5 ovarian
OVCAR-4 ovarian = system: OVCAR-4 ovarian
SK-OV-3 ovarian = system: SK-OV-3 ovarian
IGROV1 ovarian = system: IGROV1 ovarian
OVCAR-3 ovarian = system: OVCAR-3 ovarian
HS 578T breast = system: HS 578T breast
T-47D breast = system: T-47D breast
BT-549 breast = system: BT-549 breast
MDA-MB-435 melanoma = system: MDA-MB-435 melanoma
SW-620 colon = system: SW-620 colon
MCF7 breast = system: MCF7 breast
HCT-116 colon = system: HCT-116 colon
HCC-2998 colon = system: HCC-2998 colon
KM12 colon = system: KM12 colon
NCI/ADR-RES ovarian = system: NCI/ADR-RES ovarian

SMILES: Cc1ccccc1NC(=NCCCN1CC1)Nc1ccccc1C
- growth (MOLT-4 leukemia): 70.8%
- growth (SR leukemia): 69.7%
- growth (RPMI-8226 leukemia): 95.2%
- growth (OVCAR-8 ovarian): 82.6%
- growth (OVCAR-5 ovarian): 123%
- growth (OVCAR-4 ovarian): 88.9%
- growth (SK-OV-3 ovarian): 79.9%
- growth (IGROV1 ovarian): 82%
- growth (OVCAR-3 ovarian): 90.4%
- growth (HS 578T breast): 97.4%
- growth (T-47D breast): 74.5%
- growth (BT-549 breast): 104%
- growth (MDA-MB-435 melanoma): 93%
- growth (SW-620 colon): 87.1%
- growth (MCF7 breast): 68.9%
- growth (HCT-116 colon): 79.8%
- growth (HCC-2998 colon): 102%
- growth (KM12 colon): 94.6%

SMILES: CCCc1cc(O)c2c3c(c(=O)oc2c1)CN(C)CC3
- growth (MOLT-4 leukemia): 27%
- growth (SR leukemia): 15.8%
- growth (RPMI-8226 leukemia): 28.4%
- growth (OVCAR-8 ovarian): 32.3%
- growth (OVCAR-5 ovarian): 55.9%
- growth (OVCAR-4 ovarian): 56.3%
- growth (SK-OV-3 ovarian): 26.8%
- growth (IGROV1 ovarian): 32.7%
- growth (OVCAR-3 ovarian): -3.56% (active)
- growth (HS 578T breast): 45.7%
- growth (T-47D breast): 25.5%
- growth (BT-549 breast): 39.2%
- growth (MDA-MB-435 melanoma): -57.8% (active)
- growth (SW-620 colon): 12.8%
- growth (MCF7 breast): 19%
- growth (HCT-116 colon): 20.8%
- growth (HCC-2998 colon): 53.9%
- growth (KM12 colon): 35.7%

SMILES: CCCCCCCCOC(=O)CCN1CC1
- growth (MOLT-4 leukemia): 103%
- growth (SR leukemia): 101%
- growth (RPMI-8226 leukemia): 103%
- growth (OVCAR-8 ovarian): 102%
- growth (OVCAR-5 ovarian): 104%
- growth (OVCAR-4 ovarian): 115%
- growth (SK-OV-3 ovarian): 109%
- growth (IGROV1 ovarian): 115%
- growth (OVCAR-3 ovarian): 108%
- growth (HS 578T breast): 99.6%
- growth (T-47D breast): 108%
- growth (BT-549 breast): 107%
- growth (MDA-MB-435 melanoma): 105%
- growth (SW-620 colon): 113%
- growth (MCF7 breast): 102%
- growth (HCT-116 colon): 112%
- growth (HCC-2998 colon): 110%
- growth (KM12 colon): 109%

SMILES: O=C1NC(=O)C(=Cc2cn(C(=O)c3ccccc3)c3ccccc23)C(=O)N1
- growth (MOLT-4 leukemia): 88.3%
- growth (SR leukemia): 90.5%
- growth (RPMI-8226 leukemia): 114%
- growth (OVCAR-8 ovarian): 92.3%
- growth (OVCAR-5 ovarian): 94.7%
- growth (OVCAR-4 ovarian): 92.1%
- growth (SK-OV-3 ovarian): 91.5%
- growth (OVCAR-3 ovarian): 108%
- growth (HS 578T breast): 103%
- growth (NCI/ADR-RES ovarian): 97.1%
- growth (T-47D breast): 95.2%
- growth (BT-549 breast): 105%
- growth (MDA-MB-435 melanoma): 105%
- growth (SW-620 colon): 93.7%
- growth (HCT-116 colon): 102%
- growth (HCC-2998 colon): 93.4%
- growth (KM12 colon): 108%

SMILES: CC12CC(=O)C3(SC#N)C(CCC4=CC(=O)CCC43C)C1CCC2=O (stereo not drawn)
- growth (MOLT-4 leukemia): 22.2%
- growth (SR leukemia): 86.1%
- growth (RPMI-8226 leukemia): 77.5%
- growth (OVCAR-8 ovarian): 89.6%
- growth (OVCAR-5 ovarian): 103%
- growth (OVCAR-4 ovarian): 73.8%
- growth (SK-OV-3 ovarian): 109%
- growth (IGROV1 ovarian): 99.2%
- growth (OVCAR-3 ovarian): 42.1%
- growth (T-47D breast): 32.8%
- growth (BT-549 breast): 90.7%
- growth (MDA-MB-435 melanoma): 70.9%
- growth (SW-620 colon): 40.6%
- growth (MCF7 breast): 57.7%
- growth (HCT-116 colon): 39.7%
- growth (HCC-2998 colon): 105%
- growth (KM12 colon): 102%
